The text below walks through data of PubChem BioAssay (NCI).

Among the test systems are HCT-15 colon; HT29 colon; SNB-75 CNS; SNB-19 CNS; U251 CNS; PC-3 prostate; SK-MEL-5 melanoma; UACC-62 melanoma; LOX IMVI melanoma; SK-MEL-28 melanoma; SK-MEL-2 melanoma; EKVX NSCLC; SN12C renal; UO-31 renal; TK-10 renal; ACHN renal; CAKI-1 renal; A498 renal; CCRF-CEM leukemia; MOLT-4 leukemia.
Assay in all cases: NCI-60 one-dose screen, 48 h (100 = growth as untreated, 0 = no growth, -100 = all killed)
Conditions in all cases: 10 µM unless noted

Structures are written as SMILES. Several values for one entry are separate records, joined by “and”; a condition that tells them apart may be missing. Equal entries are not always repeated. About 83,000 compounds went through this panel and 20% of them were active in at least one assay; those are over-represented in the sample as a whole.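 Values shown are percent growth following 48 h exposure of cells in 96-well plates to a single concentration of compound; below 10 was considered active.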 Activity calls are given as the source filed them.

On to `O=[N+]([O-])c1ccc(-n2[nH]nnc2=S)cc1`, for which the growth was 97.5% (inactive) in the experiment with HCT-15 colon; 99.2% (inactive) in the experiment on HT29 colon; 89.1% (inactive) with SNB-75 CNS; 98.1% (inactive) with SNB-19 CNS; 108% (inactive) with U251 CNS; 92% (inactive) in the experiment with PC-3 prostate. The growth was 122% (inactive) in the experiment with SK-MEL-5 melanoma; 94.6% (inactive) with UACC-62 melanoma; 94.4% (inactive) with LOX IMVI melanoma; 106% (inactive) in the experiment with SK-MEL-28 melanoma; 109% (inactive) in the experiment with SK-MEL-2 melanoma; 101% (inactive) with EKVX NSCLC. For the same molecule, the growth with SN12C renal is 94% (inactive); with UO-31 renal, 80.5% (inactive); in the experiment on TK-10 renal, 116% (inactive); with ACHN renal, 102% (inactive); in the experiment on CAKI-1 renal, 95.6% (inactive); in the experiment with A498 renal it was 95.1% (inactive). For the same molecule, the growth is 106% (inactive) with CCRF-CEM leukemia and 102% (inactive) in the experiment on MOLT-4 leukemia.

As to `CN(C)CCCN1c2ccccc2Sc2ccc(Cl)cc21`, the growth in the experiment on HCT-15 colon is 73.4% (inactive) and 109% (inactive) and 88.5% (inactive); in the experiment with HT29 colon, 27.4% (inactive) and 120% (inactive) and 62.9% (inactive); with SNB-75 CNS, 48.3% (inactive) and 106% (inactive) and 58.8% (inactive); in the experiment on SNB-19 CNS, 98.2% (inactive) and 92.4% (inactive) and 94.5% (inactive); in the experiment with U251 CNS it was 78.1% (inactive) and 106% (inactive) and 93.4% (inactive); in the experiment on PC-3 prostate, 67.3% (inactive) and 103% (inactive) and 80.3% (inactive). For the same molecule, the growth with SK-MEL-5 melanoma was 3.06% (active) and 102% (inactive) and 79% (inactive); in the experiment with UACC-62 melanoma, 75.3% (inactive) and 89.8% (inactive) and 88.9% (inactive); in the experiment on LOX IMVI melanoma, 78.3% (inactive) and 113% (inactive) and 100% (inactive); in the experiment with SK-MEL-28 melanoma, 83.6% (inactive) and 108% (inactive) and 98.8% (inactive); with SK-MEL-2 melanoma it was 77.6% (inactive) and 107% (inactive) and 112% (inactive); in the experiment with EKVX NSCLC it was 91.6% (inactive) and 147% (inactive). Also, the growth with SN12C renal is 66.7% (inactive) and 117% (inactive) and 78.8% (inactive); with UO-31 renal it was 54.4% (inactive) and 89.3% (inactive) and 50.3% (inactive); with TK-10 renal, 122% (inactive) and 92.6% (inactive); in the experiment with ACHN renal, 44.8% (inactive) and 108% (inactive) and 68.7% (inactive); in the experiment with CAKI-1 renal, 75.1% (inactive) and 257% (inactive) and 52.5% (inactive); in the experiment on A498 renal it was 105% (inactive) and 120% (inactive) and 108% (inactive). For the same molecule, the growth in the experiment with CCRF-CEM leukemia is 73.6% (inactive) and 98.7% (inactive); with MOLT-4 leukemia, 69.7% (inactive) and 102% (inactive) and 83.3% (inactive).

For the molecule `O=[N+]([O-])c1ccccc1/C=N\Nc1ccccc1`, the growth in the experiment with HCT-15 colon is 42.5% (inactive) and 60.2% (inactive); with HT29 colon it was 102% (inactive) and 111% (inactive); in the experiment on SNB-75 CNS, 71.4% (inactive) and 96% (inactive); in the experiment with SNB-19 CNS it was 96.2% (inactive) and 102% (inactive); in the experiment on U251 CNS it was 84.7% (inactive) and 90% (inactive); in the experiment with PC-3 prostate, 63% (inactive) and 56.5% (inactive). Besides, the growth is 90.3% (inactive) and 88.6% (inactive) in the experiment on SK-MEL-5 melanoma; 18.7% (inactive) and 19.9% (inactive) with UACC-62 melanoma; 71.7% (inactive) and 53.4% (inactive) with LOX IMVI melanoma; 115% (inactive) and 117% (inactive) with SK-MEL-28 melanoma; 86.9% (inactive) and 107% (inactive) with SK-MEL-2 melanoma; 69.3% (inactive) and 93.5% (inactive) with EKVX NSCLC. Also, the growth is 84.9% (inactive) and 87.6% (inactive) with SN12C renal; 50.6% (inactive) and 47.3% (inactive) in the experiment with UO-31 renal; 118% (inactive) and 92.6% (inactive) in the experiment on TK-10 renal; 61.4% (inactive) and 64.2% (inactive) in the experiment with ACHN renal; 79.7% (inactive) and 70.1% (inactive) in the experiment on A498 renal; 65.1% (inactive) and 50.8% (inactive) in the experiment with CCRF-CEM leukemia. The growth with MOLT-4 leukemia was 76.4% (inactive) and 89.9% (inactive).

With `CN(C)CCCNC1=C(Cl)C(=O)c2ccccc2C1=O`, the growth in the experiment with HCT-15 colon was -62.2% (active) and -49.3% (active); in the experiment on HT29 colon, -26% (active) and -31.7% (active); in the experiment on SNB-75 CNS, 64.1% (inactive) and 47.8% (inactive); with SNB-19 CNS it was 53.1% (inactive) and -9.85% (active); in the experiment with U251 CNS it was -63% (active) and -94.2% (active); in the experiment with PC-3 prostate, 56.8% (inactive) and 53.6% (inactive). The growth in the experiment with SK-MEL-5 melanoma is -94.2% (active) and -100% (active); in the experiment with UACC-62 melanoma, 28.6% (inactive) and -13.8% (active); with LOX IMVI melanoma, -43.5% (active); in the experiment on SK-MEL-28 melanoma, 83.2% (inactive) and 83.7% (inactive); in the experiment with SK-MEL-2 melanoma it was 87.6% (inactive) and -34.4% (active); with EKVX NSCLC, 30.2% (inactive) and -44.6% (active). The growth with SN12C renal is 67.1% (inactive) and -98.3% (active); with UO-31 renal, 73.8% (inactive) and 47.6% (inactive); in the experiment on TK-10 renal, 120% (inactive) and 116% (inactive); in the experiment on ACHN renal, 92.7% (inactive) and 92.5% (inactive); in the experiment on CAKI-1 renal, 91.3% (inactive) and 104% (inactive); in the experiment with A498 renal it was 103% (inactive) and 85.4% (inactive). In addition, the growth in the experiment on CCRF-CEM leukemia is 80% (inactive) and 81.3% (inactive); in the experiment with MOLT-4 leukemia, 57% (inactive) and 79.3% (inactive).

Regarding `CC1=C(/C=C/C(C)=C/C=C/C(C)=C/C(=O)O)C(C)(C)CCC1`, the growth with HCT-15 colon is 91.4% (inactive) and 81.1% (inactive) and 92% (inactive); in the experiment with HT29 colon, 88.7% (inactive) and 89.2% (inactive) and 96% (inactive); in the experiment on SNB-75 CNS, 122% (inactive) and 72.2% (inactive) and 79.7% (inactive); with SNB-19 CNS it was 86.1% (inactive) and 97.4% (inactive) and 90.3% (inactive); in the experiment with U251 CNS it was 83.2% (inactive) and 87.1% (inactive) and 90.4% (inactive); with PC-3 prostate it was 88.3% (inactive) and 89.7% (inactive) and 101% (inactive). The growth is 83.5% (inactive) and 86.5% (inactive) and 99.3% (inactive) with SK-MEL-5 melanoma; 73.2% (inactive) and 80.4% (inactive) and 61.3% (inactive) in the experiment with UACC-62 melanoma; 91% (inactive) and 85.3% (inactive) and 89.9% (inactive) with LOX IMVI melanoma; 109% (inactive) and 116% (inactive) in the experiment on SK-MEL-28 melanoma; 87.5% (inactive) and 94.7% (inactive) with SK-MEL-2 melanoma; 84% (inactive) and 92.2% (inactive) and 87.7% (inactive) in the experiment with EKVX NSCLC. The growth with SN12C renal was 81% (inactive) and 85.3% (inactive) and 73.8% (inactive); in the experiment with UO-31 renal, 80.9% (inactive) and 64.5% (inactive) and 86.8% (inactive); with TK-10 renal, 101% (inactive) and 99.5% (inactive) and 109% (inactive); in the experiment with ACHN renal, 94.9% (inactive) and 98.9% (inactive) and 94.8% (inactive); in the experiment with CAKI-1 renal it was 81.3% (inactive) and 87% (inactive) and 82.9% (inactive); in the experiment with A498 renal, 20.2% (inactive) and 109% (inactive) and 86.7% (inactive). Besides, the growth with CCRF-CEM leukemia was 78.5% (inactive) and 92.8% (inactive) and 103% (inactive); in the experiment with MOLT-4 leukemia, 59.3% (inactive) and 99% (inactive) and 83.8% (inactive).

As to `Cc1ccc(S(=O)(=O)Nc2ccc3cc([N+](=O)[O-])ccc3c2[N+](=O)[O-])cc1`, the growth is 71% (inactive) and 94.2% (inactive) in the experiment on HCT-15 colon; 93.3% (inactive) and 114% (inactive) with HT29 colon; 80% (inactive) and 106% (inactive) in the experiment with SNB-75 CNS; 85.6% (inactive) and 96.2% (inactive) in the experiment with SNB-19 CNS; 82.1% (inactive) and 88.2% (inactive) in the experiment with U251 CNS; 71.7% (inactive) and 73.4% (inactive) in the experiment with PC-3 prostate. The growth in the experiment with SK-MEL-5 melanoma is 86.1% (inactive); with UACC-62 melanoma it was 44% (inactive) and 69.1% (inactive); in the experiment with LOX IMVI melanoma, 82% (inactive) and 97.3% (inactive); in the experiment with SK-MEL-28 melanoma it was 89.7% (inactive) and 115% (inactive); in the experiment on SK-MEL-2 melanoma, 99.7% (inactive) and 87.5% (inactive); in the experiment on EKVX NSCLC, 86% (inactive) and 75.7% (inactive). Further, the growth was 74.7% (inactive) and 91.6% (inactive) in the experiment on SN12C renal; 47.1% (inactive) and 58.1% (inactive) in the experiment on UO-31 renal; 78.5% (inactive) and 101% (inactive) in the experiment on TK-10 renal; 71.2% (inactive) and 94.5% (inactive) in the experiment with ACHN renal; 57.8% (inactive) and 69.4% (inactive) with CAKI-1 renal; 69.1% (inactive) and 83% (inactive) in the experiment on A498 renal. The growth was 79.1% (inactive) and 39.4% (inactive) in the experiment on CCRF-CEM leukemia; 82.8% (inactive) and 63% (inactive) with MOLT-4 leukemia.

Consider `COc1c(/C(C)=N/N=c2sc(C(C)=O)nn2-c2ccc(Cl)cc2)c(Oc2ccccc2)c(OC)c2occc12`, for which the growth was 102% (inactive) and 92.6% (inactive) in the experiment on HCT-15 colon; 108% (inactive) and 86.1% (inactive) in the experiment on HT29 colon; 80.6% (inactive) and 90.1% (inactive) in the experiment with SNB-75 CNS; 96.1% (inactive) and 98.1% (inactive) in the experiment on SNB-19 CNS; 99.5% (inactive) and 97.2% (inactive) with U251 CNS; 102% (inactive) and 88% (inactive) in the experiment with PC-3 prostate. The growth in the experiment on SK-MEL-5 melanoma was 100% (inactive) and 103% (inactive); with UACC-62 melanoma, 96.1% (inactive) and 84.7% (inactive); in the experiment with LOX IMVI melanoma, 91.8% (inactive) and 96% (inactive); with SK-MEL-28 melanoma it was 112% (inactive); in the experiment with SK-MEL-2 melanoma, 111% (inactive) and 114% (inactive); with EKVX NSCLC it was 93.1% (inactive) and 99.8% (inactive). The growth in the experiment on SN12C renal is 104% (inactive) and 98.8% (inactive); with UO-31 renal, 75.8% (inactive) and 72.3% (inactive); in the experiment on TK-10 renal, 124% (inactive) and 118% (inactive); in the experiment with ACHN renal it was 109% (inactive) and 101% (inactive); in the experiment on CAKI-1 renal, 82% (inactive) and 64.5% (inactive); in the experiment with A498 renal, 100% (inactive) and 77.1% (inactive). Further, the growth is 106% (inactive) in the experiment on CCRF-CEM leukemia; 103% (inactive) and 89.3% (inactive) in the experiment on MOLT-4 leukemia.

As for `CCCCCCCCCCCCCCCCOc1ccc(C)cc1`, the growth with HCT-15 colon is 108% (inactive); with HT29 colon, 106% (inactive); with SNB-75 CNS it was 104% (inactive); with SNB-19 CNS it was 109% (inactive); with U251 CNS it was 101% (inactive); in the experiment with PC-3 prostate, 102% (inactive). Also, the growth is 108% (inactive) in the experiment with SK-MEL-5 melanoma; 105% (inactive) in the experiment on UACC-62 melanoma; 87.3% (inactive) in the experiment with LOX IMVI melanoma; 111% (inactive) in the experiment with SK-MEL-28 melanoma; 115% (inactive) with SK-MEL-2 melanoma; 99.7% (inactive) in the experiment on EKVX NSCLC. Further, the growth with SN12C renal is 104% (inactive); in the experiment on UO-31 renal it was 81.5% (inactive); in the experiment on TK-10 renal it was 109% (inactive); in the experiment with ACHN renal, 104% (inactive); in the experiment with CAKI-1 renal, 105% (inactive); with A498 renal, 92.3% (inactive). Moreover, the growth in the experiment on CCRF-CEM leukemia was 127% (inactive); with MOLT-4 leukemia, 103% (inactive).
